Data on eight molecules can be found in PubChem BioAssay (EPA / NIEHS).

Settings in all cases: mRNA level, 48 h; actives raise or lower the signal
Read-out in assay [1]: Lipoprotein lipase (LPL), LPL (gene 4023)
Put plainly: LTEA_HepaRG_LPL: Life Technologies and Expression Analysis (LTEA) Assay for Lipoprotein lipase (LPL) using HepaRG (AID 2283515). The gist of the method:
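Differentiated human HepaRG cells in serum-free induction medium were exposed in duplicate for 48 h to eight half-log concentrations (top 100 uM) in 0.5% DMSO. LPL mRNA was quantified by TaqMan qRT-PCR, normalized to ACTB, GAPDH and POLR2A.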

Read-out in assay [2]: matrix metalloproteinase-10 (MMP10), MMP10 (gene 4319)
Put plainly: LTEA_HepaRG_MMP10: Life Technologies and Expression Analysis (LTEA) Assay for matrix metalloproteinase-10 (MMP10) using HepaRG (AID 2283517). The gist of the method: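 HepaRG, collagen I, ~100,000 cells/well; serum-free induction medium; 48 h exposure, duplicate, 8-pt half-log to 100 uM, 0.5% DMSO. Readout: TaqMan qRT-PCR, normalized to ACTB/GAPDH/POLR2A; bidirectional fit vs DMSO.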

Read-out in a further assay: MYC, MYC (gene 4609)
Put plainly: LTEA_HepaRG_MYC: Life Technologies and Expression Analysis (LTEA) Assay for MYC using HepaRG (AID 2283518). The gist of the method:
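qRT-PCR read-out of MYC transcript (Fluidigm TaqMan, housekeeping-normalized) after 48 h chemical exposure of HepaRG cells; eight concentrations, top 100 uM, half-log steps. Bidirectional curve fitting against 0.5% DMSO vehicle baseline.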

Read-out in assay [3]: Paternally Expressed 10 (PEG10), PEG10 (gene 23089)
Put plainly: LTEA_HepaRG_PEG10: Life Technologies and Expression Analysis (LTEA) Assay for Paternally Expressed 10 (PEG10) using HepaRG (AID 2283520). The method in brief: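 Differentiated HepaRG cells exposed 48 h in serum-free induction medium to eight half-log concentrations topping at 100 uM, 0.5% DMSO, in duplicate. PEG10 mRNA quantified by TaqMan qRT-PCR, normalized to ACTB, GAPDH and POLR2A; bidirectional fit versus DMSO.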

Read-out in assay [4]: Protein phosphatase 2A (PPP2R4), PTPA (gene 5524)
Briefly: LTEA_HepaRG_PPP2R4: Life Technologies and Expression Analysis (LTEA) Assay for Protein phosphatase 2A (PPP2R4) using HepaRG (AID 2283522). The gist of the method:
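Differentiated human HepaRG cells in serum-free induction medium were exposed 48 h to 8 concentrations (top 100 µM, half-log steps, duplicate) in 0.5% DMSO. PPP2R4 mRNA was measured by TaqMan qRT-PCR, normalised to ACTB, GAPDH and POLR2A, and fitted bidirectionally versus DMSO.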

Read-out in assay [5]: Phosphatase and tensin (PTEN), PTEN (gene 5728)
Briefly: LTEA_HepaRG_PTEN: Life Technologies and Expression Analysis (LTEA) Assay for Phosphatase and tensin (PTEN) using HepaRG (AID 2283523). The gist of the method:
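Differentiated human HepaRG cells, plated 48 h then switched to serum-free induction medium, were exposed in duplicate for 48 h to eight half-log concentrations up to 100 uM in 0.5% DMSO. PTEN mRNA measured by TaqMan qRT-PCR, normalized to ACTB/GAPDH/POLR2A, bidirectional fit versus DMSO.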

Read-out in assay [6]: solute carrier (SLC22A1), SLC22A1 (gene 6580)
Put plainly: LTEA_HepaRG_SLC22A1: Life Technologies and Expression Analysis (LTEA) Assay for solute carrier (SLC22A1) using HepaRG (AID 2283524). The method in brief:
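Human HepaRG cells were plated 48 h, switched to serum-free induction medium, then exposed in duplicate for 48 h to 8-point half-log series from 100 uM in 0.5% DMSO. SLC22A1 mRNA measured by qRT-PCR, normalized to ACTB/GAPDH/POLR2A, fitted bidirectionally versus DMSO.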

Read-out in assay [7]: Pyruvate Dehydrogenase Kinase 4 (PDK4), PDK4 (gene 5166)
Briefly: LTEA_HepaRG_PDK4: Life Technologies and Expression Analysis (LTEA) Assay for Pyruvate Dehydrogenase Kinase 4 (PDK4) using HepaRG (AID 2283525). The method in brief:
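Differentiated human HepaRG cells, pre-cultured 48 h, were exposed in duplicate for 48 h in serum-free induction medium to eight half-log concentrations up to 100 uM in 0.5% DMSO. PDK4 mRNA was quantified by qRT-PCR, normalized to ACTB, GAPDH and POLR2A, bidirectional fitting versus DMSO.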

Read-out in assay [8]: NAD(P)H dehydrogenase [quinone] 1 (NQO1), NQO1 (gene 1728)
Put plainly: LTEA_HepaRG_NQO1: Life Technologies and Expression Analysis (LTEA) Assay for NAD(P)H dehydrogenase [quinone] 1 (NQO1) using HepaRG (AID 2283526). The gist of the method:
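Differentiated human HepaRG cells in serum-free induction medium, dosed in duplicate for 48 h at 8 half-log concentrations up to 100 uM in 0.5% DMSO. NQO1 mRNA by qRT-PCR normalized to ACTB, GAPDH, POLR2A; bidirectional fit versus DMSO baseline.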

Read-out in assay [9]: Nuclear factor NF-kappa-B p105 subunit (Homo sapiens) (UniProt P19838)
Put plainly: LTEA_HepaRG_NFKB1: Life Technologies and Expression Analysis (LTEA) Assay for Nuclear Factor Kappa B Subunit 1 (NFKB1) using HepaRG (AID 2283521).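 For outcome: TaqMan qRT-PCR transcript normalised to ACTB GAPDH and POLR2A housekeeping genes.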 On the procedure: LTEA_HepaRG is a cell based, multiplexed-readout assay that uses HepaRG, a human liver cell line, with measurements taken at 48 hours after chemical dosing on a 96-well plate.LTEA_HepaRG_NFKB1 is one of 102 assay component(s) measured in the LTEA HepaRG cell culture assay. It is a marker of Cell proliferation, survival, death.Data from the assay component LTEA_HepaRG_NFKB1 was analyzed into 1 endpoint. This assay endpoint, LTEA_HepaRG_NFKB1, was analyzed with bidirectional fitting relative to DMSO as the negative control and baseline of activity. Using a type of inducible reporter, measures of mRNA induction for gain or loss-of-signal activity can be used to understand regulation of transcription factor activity. To generalize the intended target to other relatable targets, this assay endpoint is annotated to the dna binding intended target family, where the subfamily is NF-kappa B.
A total of 1060 chemcials from the ToxCast library were tested in eight-point concentration-response experiments. Cell culture and cytotoxicity assays were conducted at Thermo Fisher Scientific's Custom Services facility (Madison, WI). A single lot of human HepaRG cells (Thermo Fisher Scientific, Frederick, MD) was used for the cell culture experiments. 96-well format collagen type I coated plates of human HepaRG cells were prepared using established methods. Briefly, cryopreserved HepaRG cells were thawed, plated at a density of approximately 100,000 cells/well in HepaRG Thaw, Plate, and General Purpose media (HPRG770, Thermo Fisher Scientific), and incubated for 48 hours. 0.5% DMSO was selected as vehicle control to balance the requisite need of DMSO in HepaRG cultures to maintain differentiation (for example, baseline metabolism, proportions of hepatocytes vs. cholangiocytes), while enabling further hepatic receptor pathway activation (for example, PXR and CAR) in response to chemical exposure. 48 hours after plating, the culture medium was replaced with HepaRG Serum-Free Incudtion Media. Cells were exposed to each test chemical in duplicate and maintained in CO2 incubators for another 48 hours. Chemical plates were thawed to room temperature and 200x concentrations of treatment groups were prepared. 8-point conentration-reponse curves were made with the highest exposure at 100 uM, followed by half-log dilutions, all in 0.5% DMSO. Each test plate contained variouse controls, induction positive controls (1mM phenobarbital), cytotoxicity positive controls ([…] aflatoxin B1), vehicle controls (0.5% DMSO), and total lysis controls (0.5% DMSO). Cell morphology images were taken using an Essen IncuCyte FLR automated microscope, with six 96-well plates imaged in about 24 minutes. Images were captured and exported and JPEG files. Spent culture media was transfered to black-well plates for the LDH assay, and remaining media was sorted at -80 C for later use. Cells were treated with RLT buffer and frozen until shipped for gene expression analysis. Total RNA was isolated from the cell suspension in 75 uL of Buffer RLT (Qiagen, Germantown, MD 20874) by Quintiles/Expression Analysis (Durham, NC) using a custom isolation procedure. Total RNA from each plate well was transferred to a preamplification plate. Fluidigm's 96.96 Dynamic ArrayTM (Fluidigm, Amsterdam, the Netherlands) technology was used for gene expression analyses by quantitative reverse transcription polymerase chain reaction (qRT-PCR, performed by Quintiles/Expression Analysis, Durham, NC)89. […]

SMILES strings stand for the structures. The source made the active and inactive calls. Rule for the calls: active = hit-call score of the fitted dose curve at least 0.9, where 1 is the maximum; inactive = score below 0.9.

Nuclear factor NF-kappa-B p105 subunit (Homo sapiens), sequence (P19838 whole entry, looked up): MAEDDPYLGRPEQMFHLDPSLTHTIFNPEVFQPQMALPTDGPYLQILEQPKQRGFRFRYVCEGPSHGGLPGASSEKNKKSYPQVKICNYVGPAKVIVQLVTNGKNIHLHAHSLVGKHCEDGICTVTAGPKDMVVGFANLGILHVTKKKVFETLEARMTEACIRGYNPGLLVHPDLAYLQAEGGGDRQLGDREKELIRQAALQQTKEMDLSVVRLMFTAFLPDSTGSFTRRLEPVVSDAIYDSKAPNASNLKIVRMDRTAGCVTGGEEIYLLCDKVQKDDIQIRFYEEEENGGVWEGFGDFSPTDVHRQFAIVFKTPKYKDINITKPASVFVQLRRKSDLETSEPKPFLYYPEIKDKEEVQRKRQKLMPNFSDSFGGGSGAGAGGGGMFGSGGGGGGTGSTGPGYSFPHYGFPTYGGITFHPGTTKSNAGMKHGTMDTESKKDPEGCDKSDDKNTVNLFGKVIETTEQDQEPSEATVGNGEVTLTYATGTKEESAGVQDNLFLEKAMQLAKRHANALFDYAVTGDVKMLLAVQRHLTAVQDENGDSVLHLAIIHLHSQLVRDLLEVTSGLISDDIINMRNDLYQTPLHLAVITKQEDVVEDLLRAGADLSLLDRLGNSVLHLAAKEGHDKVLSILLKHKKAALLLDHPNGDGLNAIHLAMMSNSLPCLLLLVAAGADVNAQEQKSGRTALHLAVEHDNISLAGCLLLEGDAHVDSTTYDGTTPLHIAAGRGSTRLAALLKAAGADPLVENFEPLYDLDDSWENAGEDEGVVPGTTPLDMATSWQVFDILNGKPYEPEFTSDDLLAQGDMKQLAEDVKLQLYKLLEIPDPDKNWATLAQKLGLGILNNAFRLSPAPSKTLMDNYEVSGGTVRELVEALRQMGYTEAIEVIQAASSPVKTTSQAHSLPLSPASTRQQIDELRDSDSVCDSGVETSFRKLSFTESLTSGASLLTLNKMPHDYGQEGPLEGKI

As to `O=C(CCCN1CCC(O)(c2ccc(Cl)cc2)CC1)c1ccc(F)cc1`, the half-maximal activity concentration (AC50) (as a rule, the midpoint of the concentration-response curve, whichever way the signal moves) was 34.4 µM (active) in [1]; 82.4 µM (active) in assay [2]; 73.6 µM (active) in the assay with MYC, MYC (gene 4609); 85.5 µM (active) in assay [6]; 69.4 µM (active) in [7]. Also, the result in assay [3], in [4], in assay [5] and in assay [8] was inactive.
Regarding `CS(=O)(=O)c1ccc([C@@H](CC2CCCC2)C(=O)Nc2cnccn2)cc1Cl`, the molecule was called inactive in assay [1], in assay [3], in assay [5], in assay [7] and in assay [8]. For the same molecule, the AC50 in assay [2] was 79.5 µM (active); in the assay with MYC, MYC (gene 4609), 62.7 µM (active); in assay [4], 50 µM (active); in assay [6] it was 66.7 µM (active).
Regarding `CCCCCCCCCCCCCCC`, the outcome was “inactive” in [1]; “inactive” in assay [2]; “inactive” with MYC, MYC (gene 4609); “inactive” in [3]; “inactive” in assay [9]; “inactive” in assay [4]. Also, the molecule was classed as inactive in [5], in assay [6], in assay [7] and in assay [8].
For `CN(Cc1cnc2nc(N)nc(N)c2n1)c1ccc(C(=O)N[C@@H](CCC(=O)O)C(=O)O)cc1`, the outcome in assay [1] is “inactive”; in assay [2], “inactive”; in the assay with MYC, MYC (gene 4609), “inactive”; in [3] it was “inactive”; in assay [4], “inactive”; in [5], “inactive”. The outcome in [8] was inactive. The concentration at half-maximal activity (AC50) in assay [6] is 0.137 µM (active); in assay [7], 0.515 µM (active).
For `CCCCCCCCCCCCOS(=O)(=O)O`, the outcome in assay [1] was “inactive”; with MYC, MYC (gene 4609) it was “inactive”; in assay [3], “inactive”; in [8] it was “inactive”. For the same molecule, the values for the AC50 in [2], in assay [6] and in assay [7] were 70.2 µM (active), 77.5 µM (active) and 36.9 µM (active), respectively.
As for `N=C(N)c1ccc(OCCCCCOc2ccc(C(=N)N)cc2)cc1`, the half-maximal activity concentration (AC50) was 68.9 µM (active) in [1]; 26.1 µM (active) in assay [2]; 3.56 µM (active) with MYC, MYC (gene 4609); 26.6 µM (active) in assay [3]; 29.1 µM (active) in [9]; 28.4 µM (active) in assay [4]. Also, the half-maximal activity concentration (AC50) is 29.9 µM (active) in assay [5], 6.6 µM (active) in assay [6] and 43.8 µM (active) in [8].
As for `OCC(CO)(CBr)CBr`, the outcome in [1] was “inactive”; in assay [2], “inactive”; with MYC, MYC (gene 4609), “inactive”; in assay [3], “inactive”; in [9] it was “inactive”; in assay [4] it was “inactive”. Moreover, the outcome in [5], in [6], in [7] and in assay [8] was inactive.
Turning to `CCCCc1oc2ccccc2c1C(=O)c1cc(I)c(OCCN(CC)CC)c(I)c1`, the AC50 is 47.6 µM (active) in [1]; 54.7 µM (active) in [2]; 68.7 µM (active) with MYC, MYC (gene 4609); 22.6 µM (active) in [3]; 70.6 µM (active) in [6]; 59.2 µM (active) in assay [7]. The molecule was classed as inactive in assay [4], in assay [5] and in assay [8].
